From PubChem
Compounds with a hit are over-represented: about 2.2% of the library has one in this group of screens.
C2C12 statin = suppressors of statin myotoxicity in C2C12 myotubes, primary screen, cell-based, single point, plate reader; C2C12 myotubes + simvastatin, ATP luminescence, 48 h; scaled: DMSO 0, geranylgeraniol control 100; rescue of ATP level, % at 7.49 µM; 330,000 tested, 0.78% active;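 active means mean ATP rescue above about 67%, or every replicate alone reaching that limit, limit read from the data, passing the limit was not always enough; inconclusive means no clear call, values can overlap the other calls; inactive means mean under the limit and some replicate under it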;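 further: myotubes were challenged with 10 µM simvastatin during compound exposure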
PGC1a acetyl inh = inhibitors of PGC1a acetylation signal, primary screen, cell-based, U2OS, AlphaScreen, inhibitor mode | AlphaScreen anti-acetyl-lysine; with virally co-expressed GCN5 acetyltransferase | inhibition, % at 15.6 µM | 350,000 tested, 0.17% active;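 active means every replicate shows inhibition of at least 40%; inconclusive means mean inhibition at least 40% but some replicate below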
PvdQ acylase = P. aeruginosa PvdQ acylase inhibitors, primary screen, biochemical, fluorescence, plate reader and imaging, single point; inhibition, % at 10 µM; purified PvdQ acylase; 340,000 tested, 0.063% active; in the data active means inhibition above about 30%, passing the limit was not always enough; inconclusive means no clear call, values can overlap the other calls
DENV2 CPE rescue = inhibitors of DENV2 cytopathic effect, primary screen, cell-based, plate reader, single concentration; DENV2-infected cells, cytopathic effect rescue; CPE inhibition, % at 9.99 µM; 350,000 tested, 1.7% active; AID 651640, 2012; in the data active means CPE inhibition above about 20%, passing the limit was not always enough; inconclusive means no clear call, values can overlap the other calls; tested in BHK-21 cells
miR-122 sensor = miR-122 Renilla sensor signal increase in Huh7, primary screen, miR-122 inhibitor project, cell-based, single point, plate reader | activation (reporter increase), % at 12.5 µM | 340,000 tested, 0.3% active | AID 602342, 2012 | Huh7 miR-122 Renilla luciferase sensor, 48 h; neutral wells = 0, positive control = 100;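 active means mean replicate activation score at least 90 and every replicate individually at or above 90; inconclusive means only one of the two criteria met; inactive means neither criterion met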;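 further: higher luciferase means less miR-122 activity so hits act as miR-122 inhibitors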
Numbers stand for hits; – = inactive; ? = inconclusive; · = no result shown; [ ] = remark or other dose.

SMILES	C2C12 statin	PGC1a acetyl inh	PvdQ acylase	DENV2 CPE rescue	miR-122 sensor
CC1(C)OC(=O)C2=C(CC(CCc3ccccc3)OC2CCc2ccccc2)O1 (stereo not given)	·	·	·	–	·
CCOCCCNc1nc2c(-c3ccccc3)nnn2c2ccccc12	88.3	–	–	–	–
CCNC(=S)N1CCC(NC(=O)C2CCCCC2)CC1	·	·	–	·	–
CC(C)NC(=O)N1[C@@H]2c3ccc(-c4ccccc4F)c(=O)n3C[C@@H]2[C@@H](CO)[C@@H]1C(=O)NC1CCC1	–	·	·	–	·
Cc1ccc(S(=O)(=O)Nc2ccc3c(c2)C(=O)N([C@@H](C)CO)C[C@@H](C)[C@H](CN(C)S(=O)(=O)c2c(C)noc2C)OCCCC[C@@H](C)O3)cc1	·	–	·	–	–
O=C(C[C@H]1CC[C@@H](NC(=O)CCN2CCCCC2)[C@H](CO)O1)Nc1ccccc1	·	–	·	–	·
O=c1c2ccccc2n(Cc2ccc(F)cc2)c(=O)n1C1CCCC1	116	–	–	·	–
CC(=O)N1CCCCN2[C@@H](CO)[C@H](c3ccc(C#Cc4ccccc4F)cc3)[C@@H]2C1	·	–	·	22.9	–
C[C@H](CO)N1C[C@H](C)[C@H](CN(C)C(=O)Nc2cccc3ccccc23)Oc2ccc(NC(=O)Nc3cccc4ccccc34)cc2C1=O	–	–	·	–	–
C[C@H](CO)N1C[C@H](C)[C@H](CN(C)Cc2cccnc2)Oc2cc(C3=CCCC3)ccc2S1(=O)=O	–	–	·	28.3	–
COc1ccc2c3c(n(C)c2c1)[C@H](CO)N(CC1CCCC1)CC31CN(C(=O)Nc2ccccc2)C1	·	–	·	–	·
CC(=O)N1[C@H](CO)[C@H](c2ccccc2)[C@@H]1CNC(=O)c1ccncc1	·	–	·	–	·
CCOc1ccccc1N	–	–	–	23	–
Clc1ccc(CSc2nnc(-c3ccncc3)s2)cc1	–	·	–	–	–
Cc1noc(C)c1NC(=O)Nc1ccc2c(c1)CC(=O)N([C@H](C)CO)C[C@@H](C)[C@@H](CN(C)C(=O)NC1CCCCC1)O2	–	–	·	·	–
COc1cccc(-c2cnc3c(c2)C(=O)N([C@H](C)CO)C[C@H](C)[C@@H](CN(C)C(C)=O)O3)c1	–	–	·	32.0	–
COc1ccc(S(=O)(=O)NC2CCCC2)cc1NC(C)=O	–	·	–	–	·
CC1(C(=O)NCc2ccco2)Cc2c(-c3ccc(C(N)=O)cc3)ccnc2O1 (stereo not given)	–	–	·	40	–
N#C[C@@H]1[C@H](c2ccccc2-c2ccccc2F)[C@H](CO)N1C(=O)C1CCC1	·	–	·	–	·
C[C@@H]1CN([C@@H](C)CO)C(=O)c2cc(NC(=O)CCCCCC(=O)Nc3ccccc3N)ccc2O[C@H]1CN(C)Cc1ccncc1	·	–	·	41	·
C[C@@H]1CCCCO[C@@H](CN(C)Cc2ccc(Cl)c(Cl)c2)[C@H](C)CN([C@@H](C)CO)C(=O)c2cc(NC(=O)Nc3ccccc3)ccc2O1	–	–	·	32	–
COc1ccc(C(=O)Nc2cc([N+](=O)[O-])ccc2N2CCN(C)CC2)cc1	·	·	–	·	·
O=C(COc1ccc(S(=O)(=O)NC2CCCCC2)cc1)NC1CCCC1	–	–	–	–	245
O=C(c1ccc2c(c1)OCO2)N1CC2(C1)[C@H](c1ccccc1)[C@H](CO)N2C(=O)C1CC1	·	–	·	38	·
C[C@H]1CN([C@@H](C)CO)C(=O)c2cc(NC(=O)Nc3ccc(F)cc3)ccc2O[C@@H]1CN(C)C	–	–	·	26	–
C[C@H](CO)N1C[C@H](C)[C@@H](CN(C)C(=O)Nc2cc(F)ccc2F)Oc2cc(-c3cccc(F)c3)ccc2S1(=O)=O	–	–	·	–	–
C[C@@H]1CN([C@H](C)CO)C(=O)c2cccc(NS(=O)(=O)c3ccccc3)c2O[C@@H]1CN(C)C(=O)Nc1ccccc1	–	–	·	–	–
